The nature of test [1]: A CellTox Green Cytotoxicity Assay to monitor cytotoxicity in HEK293 cells - 32 hour (AID 1224881). Note: nearly all actives have a fitted effect of over 40% in size. Note: potency is the fitted concentration of half-maximal effect. The essentials:
(§1)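 Seeding of HEK293 cells together with cytotoxicity dye preceded a 5 h incubation at 37 C/5% CO2. Test compounds in DMSO were then added and fluorescence monitored across 40 h.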

A short description of test [2]: A CellTox Green Cytotoxicity Assay to monitor cytotoxicity in HepG2 cells - 0 hour (AID 1224882). Note: nearly all actives have a fitted effect of over 35% in size. The essentials:
(§2)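 Nonlytic assay: viable cells exclude the dye, so fluorescence scales with cell death. HepG2 at 600 cells/well, compounds added after 5 h, signal read across 40 h.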

The nature of test [3]: A CellTox Green Cytotoxicity Assay to monitor cytotoxicity in HepG2 cells - 32 hour (AID 1224883). Note: nearly all actives have a fitted effect of over 50% in size. Note: potency is the fitted concentration of half-maximal effect. In outline:
as §2

Test [4] in a line: A CellTox Green Cytotoxicity Assay to monitor cytotoxicity in HEK293 cells - 8 hour (AID 1224884). Note: nearly all actives have a fitted effect of over 35% in size. Note: potency is the fitted concentration of half-maximal effect. In outline:
as §1

The nature of test [5]: qHTS RealTime-Glo MT Cell Viability Assay in HepG2 cells - 16 hour (AID 1224885). Note: nearly all actives have a fitted effect of over 50% in size. Note: potency is the fitted concentration of half-maximal effect. The essentials:
(§3)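 Viability was tracked continuously by NanoLuc luminescence from prosubstrate reduced by living HepG2 cells, at successive time points over 40 h of compound exposure. Cells with reagent were preincubated 5 h at 37 °C before compound addition.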
(In general: qHTS replaces the single test concentration by a dilution series.)

Test [6] in a line: qHTS RealTime-Glo MT Cell Viability Assay in HEK293 cells - 8 hour (AID 1224887). Note: top concentration of the series differs between compounds; nearly all actives have a fitted effect of over 50% in size. In outline:
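Tox21 screen in HEK293 using RealTime-Glo MT chemistry, with cells and reagent co-dispensed. Luminescence proportional to viable cell number was captured at intervals during 40 h compound exposure at 37 C.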

The nature of test [7]: A CellTox Green Cytotoxicity Assay to monitor cytotoxicity in HEK293 cells - 16 hour (AID 1224888). Note: nearly all actives have a fitted effect of over 35% in size. Note: potency is the fitted concentration of half-maximal effect. In outline: as §1
Test [8] is described as follows: qHTS RealTime-Glo MT Cell Viability Assay in HepG2 cells - 0 hour (AID 1224889). Note: nearly all actives have a fitted effect of over 50% in size. Note: potency is the fitted concentration of half-maximal effect. In outline:
as §3

Test [9] is described as follows: A CellTox Green Cytotoxicity Assay to monitor cytotoxicity in HepG2 cells - 8 hour (AID 1224890). Note: nearly all actives have a fitted effect of over 45% in size. Note: potency is the fitted concentration of half-maximal effect. In outline: as §2
A short description of test [10]: qHTS assay to identify small molecule antagonists of the estrogen receptor alpha (ER-alpha) signaling pathway using the BG1 cell line in the presence of 0.1 nM 17-beta-estradiol - cell viability counter screen (AID 1259241). Note: nearly all actives have a fitted effect of over 40% in size. In outline: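 VM7Luc4E2, 4,000 cells/well, phenol red-free medium + 10% charcoal-stripped FBS; 24 hr plating; cpd + 0.1 nM E2 final, 22 hr 37C/5% CO2; CellTiter-Fluor 30 min, fluorescence.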

Test [11] in a line: qHTS assay to identify small molecule antagonists of the androgen receptor (AR) signaling pathway using the MDA cell line in the presence of 0.5 nM R1881 - cell viability counter screen (AID 1259242). Note: nearly all actives have a fitted effect of over 45% in size. In outline:
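R1881 at 0.5 nM final stimulated MDA-kb2 cells during 16 hr compound treatment at 37C. Cytotoxicity read: CellTiter-Fluor fluorescence after 30 min.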

Test [12] in a line: qHTS assay to identify small molecule HDAC inhibitors (AID 1259364).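 Note: wild-type HCT-116 cells with endogenous class I/II HDAC activity; top concentration of the series differs between compounds; nearly all actives have a fitted effect of over 45% in size.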 In outline: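 Relative class I and II HDAC activity is taken from the luminogenic signal in HCT-116 cells, with compound exposure 2 hr and reagent development 30 min at room temperature.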
A short description of test [13]: qHTS assay to identify small molecule HDAC inhibitors - cell viability counter screen (AID 1259365). The essentials: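 Luminescence from CellTiter-Glo, developed 30min at room temperature, reports viability of wild-type HCT-116 cells treated 2hr with compounds at 37 C and 5% CO2 after overnight plating.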
The nature of test [14]: qHTS assay to identify small molecule antagonists of the sonic hedgehog signaling (Shh) pathway - cell viability counter screen (AID 1259367). Note: nearly all actives have a fitted effect of over 55% in size. In outline:
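Cells: 3T3 Gli1-Luc, 2,000/well, 4 hr pre-incubation. Compounds in DMSO, then conditioned medium. Incubation 24 hr, 37C, 5% CO2. CellTiter-Fluor at 23 hr, 1 hr, fluorescence.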

Test [15] in a line: qHTS assay to identify small molecule agonists of the sonic hedgehog signaling (Shh) pathway (AID 1259368; calls by dose curve;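 note: NIH/3T3-derived 3T3Gli1-Luc cells carrying a stable Gli1-driven firefly luciferase reporter; series mostly up to about 92 µM; nearly all actives have a fitted effect of over 15% in size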). In outline: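 Mouse fibroblast (NIH/3T3) reporter cells with stably integrated Gli1-Luc were treated 24 hr with compound; firefly luciferase luminescence served as the read-out.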
Test [16] is described as follows: qHTS RealTime-Glo MT Cell Viability Assay in HEK293 cells - 24 hour (AID 1224886). Note: nearly all actives have a fitted effect of over 50% in size. Note: potency is the fitted concentration of half-maximal effect. The essentials:
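Viability tracked continuously by luminescence as live cells reduce a prosubstrate for NanoLuc; HEK293 cells preincubated 5 h, compound-treated at 37 C, and read at 0, 8, 16, 24, 32 and 40 h.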

Test [17] concerns the target Estrogen receptor (Homo sapiens) (UniProt P03372). Put plainly: qHTS assay to identify small molecule antagonists of the estrogen receptor alpha (ER-alpha) signaling pathway using the BG1 cell line in the presence of 0.1 nM 17-beta-estradiol (AID 1259244). Note: nearly all actives have a fitted effect of over 50% in size. The essentials: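 VM7Luc4E2; 4xERE-luciferase; 0.1 nM E2 final; 22 h co-incubation, 37C; ONE-Glo luminescence after 30 min at room temperature.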

Test [18] can be described thus: qHTS assay to identify small molecule agonists of the sonic hedgehog signaling (Shh) pathway - cell viability counter screen (AID 1259366). Note: nearly all actives have a fitted effect of over 50% in size. In outline: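 Cytotoxicity counter screen run in the same wells as the Shh reporter assay. NIH/3T3 cells carrying a Gli1 response element–driven luciferase were treated with DMSO-dissolved compounds for 24hr, and live-cell protease activity was measured with CellTiter-Fluor.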

Test [19] can be described thus: qHTS assay to identify small molecule phospholipidosis (PLD) inducers (AID 1259344; active = well fitted curve in the direction sought with a large enough effect; an effect the other way counts as inactive or inconclusive). In outline: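 Phospholipidosis is scored by imaging LipidTOX-stained pits in HepG2 cells exposed to compound for 24 h at 37 C; pit counts and integrated intensities per well and per cell serve as outputs.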
Test [20] addresses Androgen receptor (Homo sapiens) (UniProt P10275). Description: qHTS assay to identify small molecule antagonists of the androgen receptor (AR) signaling pathway using the MDA cell line in the presence of 0.5 nM R1881 (AID 1259243). Note: nearly all actives have a fitted effect of over 50% in size. In outline:
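We exposed MDA-kb2 cells to compounds under 0.5 nM R1881 stimulation for 16 hr at 37C and quantified MMTV-driven luciferase by luminescence.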

A number with no mark means an inactive call. Records with an inconclusive call do not appear. Activity calls are given as the source filed them. Unless noted, calls come from the whole dose curve; as a rule, active = well fitted curve in the direction sought with a large enough effect in the repeat runs; inconclusive = weak or mixed curves; inactive = no such curve, though single readings can be large; an effect the other way counts as inactive or inconclusive.

Estrogen receptor (Homo sapiens), sequence (P03372 whole entry, looked up): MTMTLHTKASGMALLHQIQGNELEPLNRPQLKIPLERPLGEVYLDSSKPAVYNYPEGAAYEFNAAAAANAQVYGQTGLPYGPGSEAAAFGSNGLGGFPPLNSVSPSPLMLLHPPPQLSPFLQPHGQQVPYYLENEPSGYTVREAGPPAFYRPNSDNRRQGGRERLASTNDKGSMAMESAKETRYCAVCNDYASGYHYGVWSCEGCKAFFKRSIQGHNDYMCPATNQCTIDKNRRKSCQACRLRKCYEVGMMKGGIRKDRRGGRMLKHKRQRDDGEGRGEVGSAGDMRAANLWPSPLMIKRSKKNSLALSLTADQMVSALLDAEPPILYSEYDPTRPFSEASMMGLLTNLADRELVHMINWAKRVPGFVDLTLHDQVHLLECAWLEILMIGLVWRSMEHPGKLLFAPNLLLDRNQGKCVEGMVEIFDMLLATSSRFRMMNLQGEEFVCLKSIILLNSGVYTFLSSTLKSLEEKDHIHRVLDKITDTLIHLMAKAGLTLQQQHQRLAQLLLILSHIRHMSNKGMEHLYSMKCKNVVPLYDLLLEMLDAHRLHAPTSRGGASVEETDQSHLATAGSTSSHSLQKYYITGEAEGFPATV
Androgen receptor (Homo sapiens), sequence (P10275 whole entry, looked up): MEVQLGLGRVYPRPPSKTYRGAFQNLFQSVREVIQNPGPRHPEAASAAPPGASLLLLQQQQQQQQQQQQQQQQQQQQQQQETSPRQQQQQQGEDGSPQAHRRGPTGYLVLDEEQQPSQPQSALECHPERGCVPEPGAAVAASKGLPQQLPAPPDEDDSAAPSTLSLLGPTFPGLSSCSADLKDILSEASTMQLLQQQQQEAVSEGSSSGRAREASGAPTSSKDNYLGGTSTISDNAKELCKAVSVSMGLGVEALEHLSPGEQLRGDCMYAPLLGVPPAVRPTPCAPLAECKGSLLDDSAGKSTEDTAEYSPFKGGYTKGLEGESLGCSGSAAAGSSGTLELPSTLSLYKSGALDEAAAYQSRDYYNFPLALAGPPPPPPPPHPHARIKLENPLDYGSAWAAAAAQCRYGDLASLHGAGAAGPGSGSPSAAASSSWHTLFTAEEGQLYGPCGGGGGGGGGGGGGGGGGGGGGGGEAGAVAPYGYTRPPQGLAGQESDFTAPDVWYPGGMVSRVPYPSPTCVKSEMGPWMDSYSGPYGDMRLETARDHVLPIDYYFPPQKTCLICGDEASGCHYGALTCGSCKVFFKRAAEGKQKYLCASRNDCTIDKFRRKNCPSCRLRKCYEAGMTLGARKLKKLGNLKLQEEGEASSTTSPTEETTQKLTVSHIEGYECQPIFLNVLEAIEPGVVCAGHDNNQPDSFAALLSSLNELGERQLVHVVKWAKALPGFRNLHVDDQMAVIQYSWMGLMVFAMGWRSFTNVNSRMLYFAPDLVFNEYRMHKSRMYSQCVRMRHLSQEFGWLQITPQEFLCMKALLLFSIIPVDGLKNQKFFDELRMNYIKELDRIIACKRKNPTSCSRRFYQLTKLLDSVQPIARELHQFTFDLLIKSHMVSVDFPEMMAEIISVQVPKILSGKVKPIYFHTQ

Turning to `S=C([S-])NCCNC(=S)[S-].[Mn+2]`, the Potency result in test [1], in test [2], in test [3], in [4], in [5] and in test [6] was “inactive” throughout. In addition, the Potency result in test [7], in test [8], in test [9], in test [10], in test [11] and in test [12] was “inactive” each time. The Potency entry in test [13] and in test [14] was “inactive” throughout. Moreover, in test [15], the result was inactive.

For the molecule `C/C=C(/C(=C/C)c1ccc(OC(C)=O)cc1)c1ccc(OC(C)=O)cc1`, the Potency result in test [1], in [2], in test [3], in [4], in [5] and in test [16] was “inactive” in each case. Moreover, the Potency result in [8], in [10], in test [11], in test [17], in test [12] and in test [13] was “inactive” each time. The Potency result in [18] and in test [14] was “inactive” throughout. In addition, in [15], the molecule was called inactive.

Consider `COc1cc2nc(N3CCN(C(=O)C4COc5ccccc5O4)CC3)nc(N)c2cc1OC` (stereo not drawn), for which the Potency result in test [1], in [2], in test [4], in test [5], in test [7] and in [9] was “inactive” each time. Also, the Potency result in [10], in [11], in test [19], in test [12], in [13] and in test [18] was “inactive” each time. Moreover, in [14], the Potency entry is “inactive”. For the same molecule, the Potency in test [3] was 23.9 µM (active); in test [16] it was 21.3 µM (active); in [8] it was 10.7 µM (active). For the same molecule, the molecule was called inactive in test [15].

Consider `COc1cc2nc(Cl)nc(N)c2cc1OC`, for which the Potency result in test [1], in test [2], in [3], in [4], in test [5] and in [8] was “inactive” in each case. Moreover, the Potency result in test [9], in test [10], in test [11], in test [20], in test [17] and in test [12] was “inactive” each time. Also, the Potency entry in [18] and in test [14] was “inactive” throughout. In [15], the result was inactive.

On to `O=C(OCCCCCCOC(=O)c1ccccc1)c1ccccc1`, for which the Potency entry in test [1], in test [2], in test [3], in [4], in test [5] and in [7] was “inactive” throughout. Also, the Potency entry in test [8], in test [9], in test [10], in test [11], in test [17] and in test [12] was “inactive” each time. Further, the Potency result in test [13] and in [18] was “inactive” each time. Also, in test [15], the result was inactive.

For `CC(=O)NO`, the Potency entry in test [1], in test [2], in test [3], in test [4], in test [5] and in test [16] was “inactive” each time. Besides, the Potency result in test [8], in test [10], in test [11], in test [20], in [19] and in test [12] was “inactive” each time. Also, the Potency result in test [13], in [18] and in test [14] was “inactive” in each case. The result in test [15] was inactive.

For the molecule `CCC(=O)O[C@]1(C(=O)CCl)[C@@H](C)C[C@H]2[C@@H]3CCC4=CC(=O)C=C[C@]4(C)[C@@]3(F)[C@@H](O)C[C@@]21C`, the Potency result in [1], in [2], in [3], in [4], in test [5] and in test [6] was “inactive” throughout. In addition, the Potency result in [7], in [8], in test [10], in test [11], in test [17] and in [19] was “inactive” throughout. Besides, the Potency entry in [12], in [18] and in [14] was “inactive” each time. For the same molecule, in test [15], the molecule was called inactive.

With `Cc1ccc(C(=O)Oc2ccc(C(O)CNC(C)(C)C)cc2OC(=O)c2ccc(C)cc2)cc1` (stereo not drawn), the Potency in test [1] is 26.8 µM (active); in [3], 19 µM (active); in [4], 23.9 µM (active); in [5], 21.3 µM (active); in test [7] it was 26.8 µM (active); in [9], 23.9 µM (active). In addition, the Potency entry in [2], in [8], in [10], in [11], in [17] and in [12] was “inactive” each time. The Potency entry in test [14] is “inactive”. In test [15], the molecule was classed as inactive.
